Several values for one entry are separate records, joined by “and”; a condition that tells them apart may be missing. Identical values can stand only once. Hit rate of the full screen: of about 5,500 compounds, about 2,000 (36%) were called active. Not shown: some 18% with an inconclusive outcome. No stated cut-off is given here; in the data, active means normalized growth mostly below about 0.91 (no sharp cut-off); inconclusive means no clear call, values can overlap the other calls; inactive means mostly above about 0.92. This is one part of the list.
Experiment: chemical genetic growth profiling, strain panel (AID 1159580);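 further: tested at 20 µM; growth read once vehicle control cultures reached saturation at 30 °C; 1 = growth at the plate median or of vehicle wells; lower values mean less growth of the strain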
Conditions: growth OD

Measured: normalized growth

CSCCC(N)C(=O)NC(CC(C)C)C(=O)NC(Cc1ccccc1)C(=O)O (configuration not stated)
inactive: S. cerevisiae deletion strains, locus YAL013W, strain DEP1, active compounds read low 1.01 | S. cerevisiae deletion strains, locus YBR021W, strain FUR4, active compounds read low 1.02 | S. cerevisiae deletion strains, locus YBR229C, strain ROT2, active compounds read low 1.01 | S. cerevisiae deletion strains, locus YCL029C, strain bik1, active compounds read low 0.987 | S. cerevisiae deletion strains, locus YDL035C, strain GPR1, active compounds read low 1.02 | S. cerevisiae deletion strains, locus YDL074C, strain BRE1, active compounds read low 1.05 | S. cerevisiae deletion strains, locus YDL101C, strain DUN1, active compounds read low 1.02 | S. cerevisiae deletion strains, locus YDL134C, strain PPH21, active compounds read low 1.02 | S. cerevisiae deletion strains, locus YDL185W, strain tfp1, active compounds read low 1 | S. cerevisiae deletion strains, locus YDL192W, strain arf1, active compounds read low 1 | S. cerevisiae deletion strains, locus YDR101C, strain arx1, active compounds read low 0.994 | S. cerevisiae deletion strains, locus YDR150W, strain NUM1, active compounds read low 1.02 | S. cerevisiae deletion strains, locus YDR162C, strain NBP2, active compounds read low 1.02 | S. cerevisiae deletion strains, locus YDR318W, strain mcm21, active compounds read low 0.978 | S. cerevisiae deletion strains, locus YDR388W, active compounds read low 0.995 | S. cerevisiae deletion strains, locus YDR502C, strain sam2, active compounds read low 1.01 | S. cerevisiae deletion strains, locus YEL061C, strain CIN8, active compounds read low 1.01 | S. cerevisiae deletion strains, locus YER110C, active compounds read low 0.994 | S. cerevisiae deletion strains, locus YER155C, strain BEM2, active compounds read low 1.01 | S. cerevisiae deletion strains, locus YER167W, strain BCK2, active compounds read low 1.02 | S. cerevisiae deletion strains, locus YGL078C, strain dbp3, active compounds read low 0.987 | S. cerevisiae deletion strains, locus YGL086W, strain mad1, active compounds read low 0.999 | S. cerevisiae deletion strains, locus YGL248W, strain PDE1, active compounds read low 1.02 | S. cerevisiae deletion strains, locus YGR078C, strain PAC10, active compounds read low 1.03 | S. cerevisiae deletion strains, locus YGR135W, strain pre9, active compounds read low 1 | S. cerevisiae deletion strains, locus YGR229C, strain SMI1, active compounds read low 1.04 | S. cerevisiae deletion strains, locus YGR252W, strain gcn5, active compounds read low 0.956 | S. cerevisiae deletion strains, locus YHR030C, strain SLT2, active compounds read low 1 and 1.02 | S. cerevisiae deletion strains, locus YHR079C, strain IRE1 (second series), active compounds read low 0.988 | S. cerevisiae deletion strains, locus YHR079C, strain IRE1, active compounds read low 1.01 | S. cerevisiae deletion strains, locus YHR094C, strain hxt1, active compounds read low 0.996 | S. cerevisiae deletion strains, locus YHR129C, strain ARP1, active compounds read low 1.01 | S. cerevisiae deletion strains, locus YHR200W, strain rpn10, active compounds read low 0.995 | S. cerevisiae deletion strains, locus YIL066C, strain RNR3, active compounds read low 1.01 | S. cerevisiae deletion strains, locus YIL073C, strain SPO22, active compounds read low 1 | S. cerevisiae deletion strains, locus YIL125W, strain kgd1, active compounds read low 1 | S. cerevisiae deletion strains, locus YIR030C, strain dcg1, active compounds read low 0.998 | S. cerevisiae deletion strains, locus YJL095W, strain BCK1, active compounds read low 1.04 and 0.991 | S. cerevisiae deletion strains, locus YJL134W, strain LCB3, active compounds read low 1.01 | S. cerevisiae deletion strains, locus YJL168C, strain set2, active compounds read low 0.998 | S. cerevisiae deletion strains, locus YJL187C, strain SWE1 (second series), active compounds read low 1.02 | S. cerevisiae deletion strains, locus YJR043C, strain POL32, active compounds read low 1 | S. cerevisiae deletion strains, locus YJR066W, strain TOR1, active compounds read low 0.934 | S. cerevisiae deletion strains, locus YJR075W, strain HOC1, active compounds read low 1.02 | S. cerevisiae deletion strains, locus YKL009W, strain mrt4, active compounds read low 0.993 | S. cerevisiae deletion strains, locus YKL068W, active compounds read low 0.987 | S. cerevisiae deletion strains, locus YKL085W, strain MDH1 (second series), active compounds read low 1 | S. cerevisiae deletion strains, locus YKL085W, strain MDH1, active compounds read low 1 | S. cerevisiae deletion strains, locus YKL190W, strain CNB1, active compounds read low 1.01 | S. cerevisiae deletion strains, locus YKR001C, strain vps1, active compounds read low 0.995 | S. cerevisiae deletion strains, locus YLR039C, strain RIC1, active compounds read low 1.07 | S. cerevisiae deletion strains, locus YLR058C, strain SHM2, active compounds read low 1.01 | S. cerevisiae deletion strains, locus YLR102C, strain apc9, active compounds read low 0.994 | S. cerevisiae deletion strains, locus YLR113W, strain HOG1, active compounds read low 0.988 | S. cerevisiae deletion strains, locus YLR262C, strain YPT6, active compounds read low 1.04 | S. cerevisiae deletion strains, locus YLR268W, strain sec22, active compounds read low 1.01 | S. cerevisiae deletion strains, locus YLR330W, strain CHS5, active compounds read low 1.01 | S. cerevisiae deletion strains, locus YLR342W, strain FKS1 (second series), active compounds read low 1.01 | S. cerevisiae deletion strains, locus YLR371W, strain rom2, active compounds read low 1 | S. cerevisiae deletion strains, locus YLR418C, strain cdc73, active compounds read low 1 | S. cerevisiae deletion strains, locus YML016C, strain PPZ1, active compounds read low 1.01 | S. cerevisiae deletion strains, locus YML032C, strain rad52, active compounds read low 0.989 | S. cerevisiae deletion strains, locus YML124C, strain tub3, active compounds read low 0.995 | S. cerevisiae deletion strains, locus YMR078C, strain ctf18, active compounds read low 0.987 | S. cerevisiae deletion strains, locus YMR223W, strain ubp8, active compounds read low 0.995 | S. cerevisiae deletion strains, locus YMR263W, strain SAP30, active compounds read low 1.03 | S. cerevisiae deletion strains, locus YMR307W, strain GAS1, active compounds read low 0.996 | S. cerevisiae deletion strains, locus YNL067W, strain RPL9B, active compounds read low 1.03 | S. cerevisiae deletion strains, locus YNL128W, strain TEP1, active compounds read low 1.03 | S. cerevisiae deletion strains, locus YNL153C, strain GIM3, active compounds read low 1.02 | S. cerevisiae deletion strains, locus YNL183C, strain NPR1, active compounds read low 0.928 | S. cerevisiae deletion strains, locus YNL233W, strain BNI4, active compounds read low 1.02 | S. cerevisiae deletion strains, locus YNL250W, strain rad50, active compounds read low 1 | S. cerevisiae deletion strains, locus YNL271C, strain bni1, active compounds read low 0.994 | S. cerevisiae deletion strains, locus YNL298W, strain CLA4, active compounds read low 1 | S. cerevisiae deletion strains, locus YNL307C, strain MCK1, active compounds read low 0.98 | S. cerevisiae deletion strains, locus YNL322C, strain KRE1, active compounds read low 1.01 | S. cerevisiae deletion strains, locus YNR052C, strain pop2, active compounds read low 0.996 | S. cerevisiae deletion strains, locus YOL006C, strain TOP1, active compounds read low 1.11 | S. cerevisiae deletion strains, locus YOL012C, strain htz1 0.734 | S. cerevisiae deletion strains, locus YOL147C, strain pex11, active compounds read low 0.996 | S. cerevisiae deletion strains, locus YOR061W, strain CKA2, active compounds read low 1.02 | S. cerevisiae deletion strains, locus YOR069W, strain VPS5, active compounds read low 1.01 | S. cerevisiae deletion strains, locus YOR136W, strain idh2, active compounds read low 0.989 | S. cerevisiae deletion strains, locus YOR144C, strain elg1, active compounds read low 0.998 | S. cerevisiae deletion strains, locus YOR184W, strain ser1, active compounds read low 0.989 | S. cerevisiae deletion strains, locus YOR231W, strain MKK1, active compounds read low 1 | S. cerevisiae deletion strains, locus YOR316C, strain cot1, active compounds read low 0.998 | S. cerevisiae deletion strains, locus YPL055C, strain LGE1, active compounds read low 1.06 | S. cerevisiae deletion strains, locus YPL241C, strain CIN2, active compounds read low 1.01 | S. cerevisiae deletion strains, locus YPL256C, strain CLN2, active compounds read low 1.01 | S. cerevisiae deletion strains, locus YPR119W, strain clb2, active compounds read low 0.985 | S. cerevisiae deletion strains, locus YPR141C, strain kar3, active compounds read low 0.993 | S. cerevisiae deletion strains, locus YPR163C, strain tif3, active compounds read low 0.989 | S. cerevisiae deletion strains, locus YPR167C, strain met16, active compounds read low 0.993 | S. cerevisiae deletion strains, strain wtn01, active compounds read low 1.01 | S. cerevisiae strains, strain wild type, active compounds read low 1.01

Source: PubChem BioAssay AID1159580 (chemical genetic matrix, 2015)
